# Compound activity (PubChem)
# Arbovirus inh: antivirals against arbovirus infection, primary screen, cell-based, full library, 10K replicate subset; hit rate 0.37% among 200,000; inhibition, % at 10 µM; AID 1251, 2008; arbovirus infection cell-based antiviral screen; in the data active = inhibition above about 30%
# Hck Nef HTS: inhibitors of Nef-activated human Hck kinase, primary screen, biochemical, Z-Lyte FRET, 384-well, Hck-YEEI | Recombinant Hck-YEEI plus Nef, Z-Lyte FRET kinase assay | hit rate 0.68% among 220,000 | Tyrosine-protein kinase HCK (Homo sapiens), P08631 | inhibition, % at 20 µM;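 active = Hck-Nef kinase inhibition above about 50%, limit read from the data; inactive = inhibition below that limit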;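 also: 0% = DMSO with Hck plus Nef and 100% = Hck alone without Nef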
# Target sequence (P08631 whole entry, looked up): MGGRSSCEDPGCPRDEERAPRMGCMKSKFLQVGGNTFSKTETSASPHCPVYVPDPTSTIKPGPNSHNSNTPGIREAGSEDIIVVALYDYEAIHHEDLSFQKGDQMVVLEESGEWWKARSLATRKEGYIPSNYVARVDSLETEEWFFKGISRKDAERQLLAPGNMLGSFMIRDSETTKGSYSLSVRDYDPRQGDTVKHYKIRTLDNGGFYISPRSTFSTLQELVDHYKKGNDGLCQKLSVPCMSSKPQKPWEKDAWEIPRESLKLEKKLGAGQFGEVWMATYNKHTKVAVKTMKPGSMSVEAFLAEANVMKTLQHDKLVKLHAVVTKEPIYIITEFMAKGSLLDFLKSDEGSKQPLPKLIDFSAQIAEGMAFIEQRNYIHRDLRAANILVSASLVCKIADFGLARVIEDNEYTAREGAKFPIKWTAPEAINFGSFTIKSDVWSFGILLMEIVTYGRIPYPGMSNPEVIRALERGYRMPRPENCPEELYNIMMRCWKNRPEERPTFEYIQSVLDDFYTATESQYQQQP
# EP2 mod: EP2 receptor modulators, cAMP readout, primary screen, cell-based, HTRF cAMP, PGE2 stimulation; EP2-expressing cells, cAMP HTRF FRET, PGE2 co-stimulation; induction, % at 25 µM; AID 940, 2007; hit rate 0.83% among 260,000; Prostaglandin E2 receptor EP2 subtype (Homo sapiens), P43116;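 active = compounds whose cAMP rise, as percent of the full-agonist control response, exceeds 60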;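 also: rat C6 glioma line stably carrying human EP2 under a CMV promoter; the protocol text gives 20 µM as final concentration; 100% = response of wells given 1 µM PGE2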
# p97 ATPase inh: inhibitors of human p97 ATPase, primary screen, biochemical; Transitional endoplasmic reticulum ATPase (Homo sapiens), P55072; recombinant p97 ATPase, Kinase-Glo ATP luminescence, 3 h; inhibition, % at 8 µM; hit rate 0.42% among 220,000; AID 1481, 2009; in the data active = inhibition above about 15%;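 also: 0% = DMSO vehicle and 100% = wells lacking enzyme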
# EP2 antag: human EP2 receptor antagonists, primary screen, TR-FRET cAMP, C6 glioma cells | C6 glioma cells expressing human EP2; cells stimulated with saturating PGE2 | inhibition, % at 25 µM | hit rate 0.52% among 260,000;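 active = percent inhibition above 40 after rounding to a whole number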;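 also: rat C6 glioma host cells with rolipram phosphodiesterase inhibitor present; the protocol text gives 20 µM as final concentration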
# Hck Nef conf: retest of Hck:Nef kinase inhibitor hits, confirmation, biochemical, Z-Lyte FRET, 384-well, p-Tyr peptide counterscreen; shares compounds with Hck Nef HTS; Recombinant Hck-YEEI:Nef, Z-Lyte FRET kinase assay; calls only at 10 µM; hit rate 28% among 1,300; AID 463188, 2010;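 active = average inhibition of at least 50%, with Z-scores no higher than 3 in both the phospho-tyrosine peptide and fluorescence counterscreens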
# The depositor's hits bear a star; i = inactive; . = no result shown; + = active, no number. Compounds with a hit are over-represented: about 2.4% of the library has one in this group of screens.
SMILES,Arbovirus inh,Hck Nef HTS,EP2 mod,p97 ATPase inh,EP2 antag,Hck Nef conf
Cc1ccc(CNc2ncnc3cc(Cl)ccc23)o1,11,-14,-34,0,11,.
CC/C(C)=N/Nc1nc(-c2cc3cccc(OC)c3oc2=O)cs1,.,57*,-14,12,2,i
CCOC(=O)c1ccc(N2CCN(c3ccccc3F)CC2)c(NC(=O)Nc2ccccc2)c1,31*,2,6,7,9,.
CC[N+](C)(C)CC(C)(C)COC(=O)c1cc2cc(C)ccc2o1,.,.,-14,.,10,.
O=C(NCC1CC1)c1ccc(Nc2nc3ccc(Br)cc3[nH]2)cc1,-8,-1,-44,-1,74*,.
CCCCCCc1cc2cc(C(=O)Nc3ccccc3OC)c(=O)oc2cc1O,80*,15,-3,3,11,.
Cc1[nH][nH]c(=O)c1C(c1c(C)[nH][nH]c1=O)c1cn(C)c2ccccc12,-6,92*,2,6,7,+
Cc1nc(Nc2ccc(C(=O)O)cc2)sc1-c1ccccc1,-15,56*,-54,7,10,i
CCc1cc2c(N=Nc3c(O)[nH]c4ccccc34)ncnc2s1,7,2,-2,4,12,.
NC(=O)CN1C(=O)/C(=c2\sc3nc(=O)c(Cc4ccccc4)nn3c2=O)c2ccccc21,.,14,6,3,6,.
Cc1ccc(-n2cccc2/C=C2\C(=N)N3N=C(c4ccco4)SC3=NC2=O)cc1,46*,70*,-48,4,13,+
CCn1c(SCC(=O)Nc2ccc(C)c(C)c2)nnc1-c1ccco1,.,.,-23,.,18,.
NCCCNC(=O)c1ccco1,.,.,-20,.,11,.
COc1cccc(N2CC(C(=O)Nc3nnc(SCC(=O)Nc4cc(C)on4)s3)CC2=O)c1 (stereo unspecified),-2,52*,1,3,8,+
CC1=NOC(=O)/C1=C\c1ccc(-c2cc(Cl)ccc2Cl)o1,-42,3,-15,5,61*,.
CC(C)c1nc2sc3c(=O)[nH]cnc3c2c2c1CCC2,11,3,54,9,6,.
Cc1[nH]c2ccccc2c1C(=O)CSc1nc2ncc(Cl)cc2[nH]1,-6,72*,-13,7,11,+
COc1ccc(C2(O)CCN(CC(=O)N3C(C)CCCC3C)CC2)cc1 (stereo unspecified),.,.,9,.,0,.
CCn1c(SCC(=O)Nc2ccc(NC(C)=O)cc2)nnc1-c1ccccc1,.,.,-8,.,13,.
CCC(C)C(NC(=O)c1ccccc1NC(=O)c1ccc(OC)cc1)C(=O)NCc1ccco1 (stereo unspecified),-4,69*,38,0,11,+
COCCNS(=O)(=O)c1ccc(S(=O)(=O)N2CCCCCC2)cc1,.,.,-59,.,10,.
O=C1CC(C(=O)N(Cc2ccco2)C(C(=O)NC2CCCCC2)c2ccncc2)CS1 (stereo unspecified),.,.,1,.,8,.
O=C(N/N=C/c1ccc(Cl)c([N+](=O)[O-])c1)c1cc(-c2ccc3c4c(cccc24)CC3)n[nH]1,.,62*,24,2,6,i
C=CCN(CC=C)C(=O)c1cc(Cl)ccc1[N+](=O)[O-],2,64*,5,0,11,i
CC1=C(C#N)C(=O)NC(=O)/C1=C\c1ccc(-c2cc(C)c(C)cc2[N+](=O)[O-])o1,34*,91*,-51,-3,7,+
SMILES,Arbovirus inh,Hck Nef HTS,EP2 mod,p97 ATPase inh,EP2 antag,Hck Nef conf
O=C(CN(Cc1ccco1)C(=O)CCC(=O)Nc1nccs1)NCc1ccco1,.,.,3,.,7,.
Oc1ccc(/C=N/Nc2ncnc3nc[nH]c23)cc1,.,95*,-5,6,4,+
CC(C)CCC[C@@H](C)[C@@H]1CC[C@@H]2[C@H]3CC[C@H]4C[C@@H](N)CC[C@]4(C)[C@@H]3CC[C@]21C,.,.,-17,.,41*,.
Oc1ccc(F)cc1-c1cc(-c2ccc3c(c2)OCCO3)n[nH]1,32*,5,-42,1,7,.
CCOc1cc(CN2CCC(O)(c3ccccc3F)CC2)ccc1OCC(N)=O,.,.,-41,.,1,.
CCCCSc1cnn(-c2ccccc2)c(=O)c1SCCCC,6,15,9,-4,17,.
Nc1c(C(=O)N/N=C/c2cccnc2)cnn1-c1ccccc1,-7,47,-37,-2,10,.
COc1ccc(NC(=O)c2cccc([N+](=O)[O-])c2)cc1,-5,19,-17,0,0,.
COc1cc(/C=C/C(=O)Nc2ccc(C)cc2)cc(OC)c1OC,11,7,-17,1,17,.
CC(C)C(=O)N1CCN(c2ccccc2NC(=O)c2ccc(C#N)cc2F)CC1,5,22,26,1,5,.
C[N+]1([C@H](CO)Cc2c[nH]c3ccccc23)Cc2ccccc2C1,.,.,19,.,50*,.
COCCn1cc(CNC2(c3ccc(OC)cc3)CC2)c2ccccc21,.,.,-41,.,6,.
